Source: PubChem BioAssay AID1445 (SRMLSC, 2008)
Among all 220,000 compounds or so, about 910 (0.41%) were called active. This excerpt belongs to a sample that is enriched for actives. Potency and affinity values are given separately. Unmarked numbers belong to inactive results.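 How the source made its calls: active means primary inhibition above the hit cutoff, then over 50% inhibition at one or more dose response concentrations (cut at about 23% in these data, passing the limit was not always enough); inconclusive means conflicting primary data, or primary hits not chosen for dose response; inactive means low primary inhibition, or under 50% at every dose.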

The compounds below were run against Aminopeptidase N (Plasmodium falciparum (isolate 3D7)) (UniProt O96935) (assay: malaria alanyl aminopeptidase activity blockers – biochemical, fluorogenic H-Leu-NHMec substrate, 1536-well (AID 1445;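 further: plate controls were DMSO full reaction for no effect and no enzyme background for full effect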)). Conditions: recombinant M1AAP, H-Leu-NHMec fluorogenic kinetic assay; at 30 µM, hits give high values unless noted.
Aminopeptidase N (Plasmodium falciparum (isolate 3D7)), sequence (O96935 whole entry, looked up): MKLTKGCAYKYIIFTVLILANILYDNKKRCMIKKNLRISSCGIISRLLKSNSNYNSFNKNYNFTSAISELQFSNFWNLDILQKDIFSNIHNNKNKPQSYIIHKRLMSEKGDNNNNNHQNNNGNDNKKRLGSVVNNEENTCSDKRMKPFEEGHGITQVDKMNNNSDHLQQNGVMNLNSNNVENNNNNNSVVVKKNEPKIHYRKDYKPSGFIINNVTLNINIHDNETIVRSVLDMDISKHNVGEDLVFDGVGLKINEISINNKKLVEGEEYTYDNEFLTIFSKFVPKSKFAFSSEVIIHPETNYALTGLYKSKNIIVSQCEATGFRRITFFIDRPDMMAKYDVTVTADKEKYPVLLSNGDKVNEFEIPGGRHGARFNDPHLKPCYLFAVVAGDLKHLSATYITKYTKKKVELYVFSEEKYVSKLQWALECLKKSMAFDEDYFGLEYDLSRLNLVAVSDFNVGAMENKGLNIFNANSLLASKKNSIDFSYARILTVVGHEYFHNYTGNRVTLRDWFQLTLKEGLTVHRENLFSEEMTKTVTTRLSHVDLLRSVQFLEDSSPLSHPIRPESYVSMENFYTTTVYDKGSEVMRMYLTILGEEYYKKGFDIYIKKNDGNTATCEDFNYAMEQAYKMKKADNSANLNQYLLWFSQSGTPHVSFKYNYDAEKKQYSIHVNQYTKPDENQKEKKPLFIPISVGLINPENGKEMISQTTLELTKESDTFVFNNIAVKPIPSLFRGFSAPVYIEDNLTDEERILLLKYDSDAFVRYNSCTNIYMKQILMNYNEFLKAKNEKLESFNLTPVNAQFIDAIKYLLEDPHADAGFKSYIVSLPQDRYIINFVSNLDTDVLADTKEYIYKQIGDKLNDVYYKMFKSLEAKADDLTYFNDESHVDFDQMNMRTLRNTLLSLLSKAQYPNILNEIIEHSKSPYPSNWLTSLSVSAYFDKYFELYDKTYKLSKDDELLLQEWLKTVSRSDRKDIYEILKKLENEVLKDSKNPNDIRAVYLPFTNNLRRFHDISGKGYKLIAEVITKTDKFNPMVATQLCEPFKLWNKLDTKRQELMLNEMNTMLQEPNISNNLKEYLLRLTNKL

| SMILES | inhibition |
| --- | --- |
| O=c1[nH]c2ccc(Cl)cc2c(-c2ccccc2)c1N1CCOCC1 | -3.98% |
| CC(C)N(Cc1nc(-c2ccccc2)no1)C(=O)C(Cl)(Cl)Cl | 1.11% |
| CCOC(=O)c1c(NC(=O)c2ccc(-n3cnnn3)cc2)sc2c1CCCC2 | 3.69% |
| Cc1c(O)c(CN2CCCCC2)cc2c1oc(=O)c1ccccc12 | 1.46% |
| COc1ccc(-c2csc(NC(=O)c3ccc(OCC(=O)N4CCOCC4)c(OC)c3)n2)cc1OC | -0.86% |
| COc1ccc2ccccc2c1/C=N/O | 6.62% |
| Cc1ccccc1C(=O)OCc1nnc(-c2ccc(Cl)cc2)o1 | 1.13% |
| CC(=O)Nc1cccc(C(=O)Nc2ccccc2C(=O)O)c1 | -0.69% |
| O=C(CS)Nc1ccc2ccccc2c1 | 6.21% |
| O=C1c2oc3ccccc3c(=O)c2C(c2cccc(O)c2)N1CCCN1CCOCC1 (centres undefined) | 26.8% (active) |
| CCOc1ccc(NC(=O)c2ccccc2NC(=O)CN(C)CC(=O)Nc2ccc(C)cc2)cc1 | 1.3% |
| CCOC(=O)C1=C(O)/C(=C/c2ccccn2)SC1=Nc1ccc(Cl)cc1 | -2.13% |
| O=C(NCc1ccccc1Cl)c1ccc(CSc2nc3ccncc3[nH]2)cc1 | 1.57% |
| O=C(O)c1ccccc1Nc1ccc(OC(F)F)cc1 | 2.47% |
| Cn1nc(-c2ccc(Cl)cc2)cc1NC(=O)CCCC(=O)O | -1.87% |
| NC(=O)c1ccccc1N/C=C1\CCCCC1=O | 10.2% |
| Cc1ccc(NC(=O)C2CCN(C(=O)c3ccccc3C)CC2)cc1 | 4.97% |
| O=C(O)CN1C(=O)/C(=C\c2cn(CC(=O)N3CCOCC3)c3ccccc23)SC1=S | 21.1% |
| CCOC(=O)COc1ccccc1/C=C\[N+](=O)[O-] | 11.9% |
| O=C(O)C1CCN(C(=O)CSc2nc3ccccc3s2)CC1 | -1.91% |

| SMILES | inhibition |
| --- | --- |
| CCOc1ccc(C(=O)N(CN2CCCC2=O)c2ccccc2)cc1 | 2.27% |
| Nc1ccc2nc(-c3ccc(Cl)cc3)[nH]c2c1 | 14% |
| CC(=O)Nc1ccc(NC(=O)CSc2nc3nc(-c4cccs4)cc(C(F)(F)F)c3c(=O)[nH]2)cc1 | 13.8% |
| C=CCc1cccc(/C=N/NC(=O)c2ccccc2Br)c1O | -2.15% |
| N#C/C(=N\Nc1ccccc1)C(=N)N1CCCCC1 | -1.69% |
| O=c1c2ccccc2nc2n1CC/C2=C\c1ccccc1[N+](=O)[O-] | 1.69% |
| CSc1nc2c(c(=O)[nH]1)C(c1cccs1)C1=C(CCCC1=O)N2 (centres undefined) | 9.61% |
| O=C(O)c1cccc(-n2cccc2/C=C2\SC(=O)N(Cc3ccccc3F)C2=O)c1 | 15.3% |
| Cc1nnc2ccc(N3CCOCC3)nn12 | 0.92% |
| CCOC(=O)N(C)OC(=O)Nc1ccc(Cl)c(Cl)c1 | 24% (active) |
| C=CCc1cccc2cc(C(=O)NNC(=O)c3ccncc3)c(=O)oc12 | 20.9% |
| O=C(CN1C(=O)C2C3C=CC(C3)C2C1=O)Nc1ccc(C(=O)O)cc1 (centres undefined) | 14.6% |
| Cc1ccc(S(=O)(=O)Nc2nc(C)c(C(=O)Nc3ccccc3)s2)cc1 | 4.37% |
| COCCNC(=O)c1cc2cc(Br)cc(Br)c2oc1=O | 2.6% |
| O=c1cc(-c2ccccc2Cl)oc2c(NS(=O)(=O)c3ccccc3OC(F)(F)F)ccc(O)c12 | 3.26% |
| CC(C)(C)NC(=O)C(=O)NNC(=O)COc1ccccc1 | 20.1% |
| CCC(c1nnnn1Cc1ccco1)N1CCC(C(N)=O)CC1 (centres undefined) | 10.1% |
| CCC(=O)Nc1ccc(-c2nc3ccccc3c(=O)o2)cc1 | 2.53% |
| Cc1c(NC(=O)C(C)OC(=O)[C@@H](NC(=O)c2ccccc2)C(C)C)c(=O)n(-c2ccccc2)n1C (some centres undefined) | 11.4% |
| CC(C)(C)N1C(=O)c2ccccc2NC(=O)N1Cc1ccc(Br)cc1 | 2.07% |

| SMILES | inhibition |
| --- | --- |
| Cc1ccc(S(=O)(=O)Nc2cccc(-c3cn4ccsc4n3)c2)cc1 | 7.08% |
| O=C(Nc1ccc(S(=O)(=O)NCc2ccco2)cc1)c1ccncc1 | 6.85% |
| O=C(c1ccc2c(=O)n3c(nc2c1)CCCCC3)N1CCN(c2ccccc2)CC1 | 7.74% |
| Cc1ccc2c(c1)sc1ncc(NC(=O)c3ccc(F)cc3)c(=O)n12 | -0.5% |
| O=C(NCCc1ccc(Cl)cc1)C1CCN(S(=O)(=O)c2ccc(Br)s2)CC1 | 4.81% |
| O=C(O)c1ccc(NS(=O)(=O)c2cc(Cl)ccc2Cl)cc1 | 5.33% |
| O=C(Cc1cccs1)Nc1nnc(-c2ccccc2)s1 | 8.23% |
| COCC(=O)N1CCN(c2cccc(C(F)(F)F)c2)CC1 | -4.62% |
| Cc1cccc2cc(C#N)c(SCC#N)nc12 | 4.01% |
| O=C(CCCCCN1C(=O)c2ccccc2C1=O)NCc1ccco1 | 19.7% |
| Cc1c(C)c2cc(Cl)c(O)c(CN3CCCCC3)c2oc1=O | 36% |
| N#C/C(=C(/O)c1ccc([N+](=O)[O-])cc1)c1nc2ccccc2[nH]1 | 6.69% |
| O=C(O)CSc1cc(C(=O)c2ccccc2O)cn2c(=O)c3c(-c4ccccc4)csc3nc12 | 17.9% |
| O=C(O)c1cccc2[nH]c(C(F)(F)F)nc12 | 9.3% |
| O=C(c1c(Cl)cccc1Cl)N1CCCCCC1 | 4.43% |
| O=C(COc1ccccc1[N+](=O)[O-])Nc1ccc(Br)cc1 | -3.79% |
| N#Cc1c(N2C(=O)Nc3ccccc3N2O)sc2c1CCCCCC2 | 11.8% |
| CC(/C=N/Nc1nc(N2CCCCC2)nc(N2CCCCC2)n1)=C\c1ccccc1 | 5.4% |
| CC(=O)/C(N=Nc1ccc(C(=O)O)cc1)=C(\C)O | 7.52% |
